Screening results (PubChem BioAssay)
Sampled rows, rich in hits. Any-hit rate of the full collection: about 0.87%.
APEX1 inh: inhibitors of human APE1 endonuclease | AID 2517 | recombinant APE1, TAMRA/BHQ-2 abasic DNA cleavage fluorescence | Potency, µM (series often up to 65.8 µM), actives largely listed as inhibitors | 350,000 compounds, 0.35% hits; note: nearly all actives have a fitted effect of over 55% in size
Target sequence (P27695 whole entry, looked up): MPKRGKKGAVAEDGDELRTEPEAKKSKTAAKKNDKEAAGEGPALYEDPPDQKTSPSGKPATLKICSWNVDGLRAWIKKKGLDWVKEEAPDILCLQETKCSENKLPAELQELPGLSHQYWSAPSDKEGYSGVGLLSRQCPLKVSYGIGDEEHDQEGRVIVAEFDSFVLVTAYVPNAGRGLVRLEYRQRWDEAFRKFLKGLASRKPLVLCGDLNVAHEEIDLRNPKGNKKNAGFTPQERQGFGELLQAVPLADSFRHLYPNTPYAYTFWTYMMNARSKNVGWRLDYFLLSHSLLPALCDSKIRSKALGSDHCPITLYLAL
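APE1 at 0.75 nM final was preincubated with compound 15 min at room temperature, then 50 nM double-stranded THF abasic-site substrate (5'-TAMRA/3'-BHQ-2) was added. Fluorescence (ex 525/em 598 nm) was read kinetically; third-minus-first read gave activity.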
BLM inh: Bloom syndrome helicase (human) inhibition | Potency, µM (doses to about 56.1 µM), usual class: inhibitors | P54132 | recombinant BLM DNA unwinding, fluorescence dequenching | 350,000 compounds, 0.2% hits; note: nearly all actives have a fitted effect of over 35% in size
RGS4 inh: inhibitors of human regulator of G protein signaling 4; P49798; Potency, µM (series often up to 114 µM), hits mostly inhibitors; Transcreener GDP fluorescence polarization, RGS4-accelerated GTP hydrolysis; AID 504845; 390,000 compounds, 0.039% hits; note: nearly all actives have a fitted effect of over 75% in size
Target sequence (P49798 whole entry, looked up): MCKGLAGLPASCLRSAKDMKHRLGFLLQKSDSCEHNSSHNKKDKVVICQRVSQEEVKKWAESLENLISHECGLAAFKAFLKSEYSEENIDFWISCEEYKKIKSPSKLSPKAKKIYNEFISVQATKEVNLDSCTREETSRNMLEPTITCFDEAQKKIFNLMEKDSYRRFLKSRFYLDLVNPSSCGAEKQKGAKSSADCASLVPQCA
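MLSMR compounds (23 nl, pin-transferred) preincubated 10 min at room temperature with a 500nM (2x) first reagent, then RGS4 at 900nM (2x) plus Transcreener GDP mix added; fluorescence polarization (620/688 nm) read before and after 90 min at 30 °C.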
RECQ1 inh: blocks DNA unwinding by human RECQ1; P46063; RECQ1 DNA unwinding, red fluorescence kinetic read; Potency, µM (top dose mostly 57.3 µM), usual class: inhibitors; 240,000 compounds, 0.54% hits; AID 2549; note: nearly all actives have a fitted effect of over 30% in size
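50 nM RECQ1T1 preincubated 15 min with compound in Tris pH 8.0 buffer with MgCl2, DTT, Tween-20 and 2.5 ug/ml poly(dI-dC); started with 200 nM TAMRA/BHQ-2 forked duplex and 2 mM ATP. Unwinding read as fluorescence (525/598 nm), two reads 2 h apart.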
TDP1 block: inhibitors of human tyrosyl-DNA phosphodiesterase TDP1; AID 485290; Potency, µM (doses to about 130 µM), actives largely listed as inhibitors; recombinant TDP1, AlphaScreen DNA substrate cleavage; 350,000 compounds, 0.28% hits; Q9NUW8; note: nearly all actives have a fitted effect of over 40% in size
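Compounds were preincubated with Tdp1 (1 nM final) for 15 min at room temperature before substrate (15 nM final) started a 5 min reaction; beads (10 ug/ml final) were then added for 10 min before AlphaScreen detection.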
KAT2A inh: inhibitors of human GCN5L2 histone acetyltransferase | GCN5L2 HAT assay, ThioGlo1 CoA-SH fluorescence | Potency, µM (doses to about 58.9 µM), most hits filed as inhibitors | 390,000 compounds, 0.21% hits
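Free CoA generated was detected with ThioGlo1 (50uM) fluorescence at Ex340nm/Em540nm, read immediately and after 20 min at room temperature. Enzyme, 20 nM in HEPES pH 7.5 buffer, saw compounds 15 min before adding 75uM H3(1-25) peptide and 70uM acetyl-CoA.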
Each line names hits and unclear results; the compound was inactive in the other large screens; ! = not confirmed by another sample. Calls come from the whole dose curve; as a rule, active = well fitted curve in the direction sought with a large enough effect; inconclusive = small, poorly fitted or top-dose-only effect, or another doubt; inactive = no such curve, though single readings can be large; an effect the other way counts as inactive or inconclusive.

O=C1NC(=O)N(Cc2ccc(F)cc2)C(=O)/C1=C\c1ccc([N+](=O)[O-])s1	APEX1 inh inconclusive, RGS4 inh inconclusive, RECQ1 inh 32µM, KAT2A inh inconclusive
C=CCn1c(O)c(/C=C2/C=CC=N2)c(=O)[nH]c1=O	RECQ1 inh 11µM
N.N.N.N.N.N.N.N.N.N.N.N.N.N.O.O.[Ru+4].[Ru+5].[Ru+5]	RGS4 inh 19µM, KAT2A inh inconclusive (no result: APEX1 inh, BLM inh, RECQ1 inh, TDP1 block)
COc1ccc(CN2C(=O)NC(=O)/C(=C/c3ccc([N+](=O)[O-])s3)C2=O)cc1	APEX1 inh inconclusive, RGS4 inh inconclusive, RECQ1 inh 32µM, KAT2A inh inconclusive
CCC1C(=O)OCC1Cc1cncn1C (stereo unspecified)	RGS4 inh 27µM!
S=C(S)N1CCCC1	RGS4 inh 5.3µM!
O=C(Nc1cc(C(F)(F)F)cc(C(F)(F)F)c1)c1cc(Cl)ccc1O	KAT2A inh inconclusive (no result: RGS4 inh)
C#CCN(C)[C@@H](C)Cc1ccccc1	KAT2A inh 11µM (no result: APEX1 inh, RGS4 inh)
Cc1cccc(C)c1O	none (no result: BLM inh, RGS4 inh, KAT2A inh)
CC[C@H]1C(=O)OC[C@H]1Cc1cncn1C	none (no result: RGS4 inh)
[O]=[Cr](=[O])([OH])[O][Cr](=[O])(=[O])[OH]	APEX1 inh 25µM!, BLM inh 1µM, RECQ1 inh 13µM, TDP1 block 6.3µM!, KAT2A inh inconclusive (no result: RGS4 inh)
C/C=C(\C)C(=O)N[C@@H](c1ccccc1)[C@@H](O)C(=O)O[C@H]1C[C@@]2(O)[C@@H](OC(=O)c3ccccc3)C3[C@](C)(C(=O)[C@H](OC(C)=O)C(=C1C)C2(C)C)[C@@H](O)C[C@H]1OC[C@@]31OC(C)=O (stereo partly specified)	none
CC(=O)O[C@H]1C(=O)[C@@]2(C)C([C@H](OC(=O)c3ccccc3)[C@]3(O)C[C@H](OC(=O)[C@H](O)[C@@H](NC(=O)c4ccccc4)c4ccccc4)C(C)=C1C3(C)C)[C@]1(OC(C)=O)CO[C@@H]1C[C@@H]2OC(=O)[C@H](C)NC(=O)c1ccc(-c2c3ccc(=O)cc-3oc3cc(O)ccc23)c(C(=O)O)c1 (stereo partly specified)	APEX1 inh 3.2µM, BLM inh 3.2µM, RECQ1 inh 3.2µM, KAT2A inh inconclusive (no result: RGS4 inh)
C[C@]12O[C@H](C[C@]1(O)CO)n1c3ccccc3c3c4c(c5c6ccccc6n2c5c31)CNC4=O	KAT2A inh inconclusive (no result: APEX1 inh, RGS4 inh, RECQ1 inh, TDP1 block)
CC[C@H](C)[C@H](NC(=O)[C@H](C)NC(=O)[C@H](CC(N)=O)NC(=O)[C@H](CCCCN)NC(=O)[C@H](Cc1ccccc1)NC(=O)[C@H](CC(C)C)NC(=O)[C@@H](NC(=O)[C@@H](NC(=O)[C@H](CC(C)C)NC(=O)[C@@H]1CCCN1C(=O)[C@@H](NC(=O)[C@H](CCC(N)=O)NC(=O)[C@H](CO)NC(=O)[C@H](CCCCN)NC(=O)[C@H](CCC(=O)O)NC(=O)[C@H](CO)NC(=O)[C@@H](NC(=O)[C@H](CCSC)NC(=O)[C@H](Cc1ccccc1)NC(=O)CNC(=O)CNC(=O)[C@@H](N)Cc1ccc(O)cc1)[C@@H](C)O)[C@@H](C)O)C(C)C)[C@@H](C)O)C(=O)N[C@H](C(=O)N[C@@H](CCCCN)C(=O)N[C@@H](CC(N)=O)C(=O)N[C@@H](C)C(=O)N[C@@H](Cc1ccc(O)cc1)C(=O)N[C@@H](CCCCN)C(=O)N[C@@H](CCCCN)C(=O)NCC(=O)N[C@@H](CCC(=O)O)C(=O)O)[C@@H](C)CC	RGS4 inh inconclusive
NC1C=CC=C(C(=O)O)C1 (stereo unspecified)	APEX1 inh 13µM!, RGS4 inh inconclusive, TDP1 block 4µM!, KAT2A inh inconclusive (no result: BLM inh)
NC(N)=Nc1ccc2[nH]c3c(c2c1)C[C@@]1(O)[C@H]2Cc4ccc(O)c5c4[C@@]1(CCN2CC1CC1)[C@H]3O5	RGS4 inh 24µM, KAT2A inh 3.5µM (no result: BLM inh)
